# Data as given in ChEMBL document CHEMBL5308504, “Tm Shift (DSF) assay results for EUbOPEN Chemogenomics Library” (2023).
# Several values for one entry are separate records, joined by “and”; a condition that tells them apart may be missing. Identical values can stand only once.
# Columns and labels:
# Conditions in all cases: Compound concentration 20.0 uM, Protein concentration 2.0 uM, Result type QC Liability
# [1] = molecular target: Tyrosine-protein kinase ABL1 (Homo sapiens) (UniProt P00519)
# Sequence of Tyrosine-protein kinase ABL1 (Homo sapiens) (P00519 whole entry): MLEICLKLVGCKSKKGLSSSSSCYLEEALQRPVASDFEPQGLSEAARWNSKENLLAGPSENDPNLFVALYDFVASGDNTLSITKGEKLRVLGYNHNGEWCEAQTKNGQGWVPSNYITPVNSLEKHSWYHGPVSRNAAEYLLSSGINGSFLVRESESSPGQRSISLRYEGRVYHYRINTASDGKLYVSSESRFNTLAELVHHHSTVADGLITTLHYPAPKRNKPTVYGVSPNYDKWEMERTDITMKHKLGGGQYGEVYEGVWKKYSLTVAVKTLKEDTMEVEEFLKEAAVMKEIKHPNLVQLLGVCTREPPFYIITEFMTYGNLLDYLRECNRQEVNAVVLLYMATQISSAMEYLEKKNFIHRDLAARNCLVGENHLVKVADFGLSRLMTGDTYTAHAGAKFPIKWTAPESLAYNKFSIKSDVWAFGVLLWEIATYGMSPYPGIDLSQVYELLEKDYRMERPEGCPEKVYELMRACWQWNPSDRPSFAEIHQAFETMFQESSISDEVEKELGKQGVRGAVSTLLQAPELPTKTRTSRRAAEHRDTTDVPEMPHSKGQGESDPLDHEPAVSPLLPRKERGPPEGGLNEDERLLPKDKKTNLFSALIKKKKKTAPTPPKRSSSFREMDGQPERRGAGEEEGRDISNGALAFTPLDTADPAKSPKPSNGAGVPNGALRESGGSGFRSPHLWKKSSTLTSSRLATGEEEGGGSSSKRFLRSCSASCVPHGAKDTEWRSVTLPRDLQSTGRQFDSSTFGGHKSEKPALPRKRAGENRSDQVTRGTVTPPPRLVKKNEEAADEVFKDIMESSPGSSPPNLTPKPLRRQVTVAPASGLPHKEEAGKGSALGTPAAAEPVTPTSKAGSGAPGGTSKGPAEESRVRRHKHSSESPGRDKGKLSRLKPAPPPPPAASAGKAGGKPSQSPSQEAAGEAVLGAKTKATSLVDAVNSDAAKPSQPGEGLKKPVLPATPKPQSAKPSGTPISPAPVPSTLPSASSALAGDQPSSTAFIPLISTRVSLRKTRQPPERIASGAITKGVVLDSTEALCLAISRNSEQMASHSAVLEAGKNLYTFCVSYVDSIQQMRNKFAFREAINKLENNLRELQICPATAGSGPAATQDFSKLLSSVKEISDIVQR
# [2] = molecular target: Cyclin-dependent kinase 2 (Homo sapiens) (UniProt P24941)
# [3] = molecular target: Casein kinase I isoform delta (Homo sapiens) (UniProt P48730)
# Sequence of Casein kinase I isoform delta (Homo sapiens) (P48730 whole entry, looked up, canonical isoform): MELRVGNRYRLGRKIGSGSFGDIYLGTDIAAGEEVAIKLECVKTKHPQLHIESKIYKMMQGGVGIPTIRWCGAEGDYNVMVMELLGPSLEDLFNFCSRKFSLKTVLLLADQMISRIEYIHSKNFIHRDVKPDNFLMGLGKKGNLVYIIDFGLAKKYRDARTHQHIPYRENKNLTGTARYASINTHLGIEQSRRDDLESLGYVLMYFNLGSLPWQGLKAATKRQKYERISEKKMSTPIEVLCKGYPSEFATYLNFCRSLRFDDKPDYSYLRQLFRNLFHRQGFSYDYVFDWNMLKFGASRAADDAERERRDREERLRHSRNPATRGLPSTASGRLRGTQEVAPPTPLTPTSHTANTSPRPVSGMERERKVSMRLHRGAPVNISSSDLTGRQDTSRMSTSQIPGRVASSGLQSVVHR
# [4] = molecular target: Glycogen synthase kinase-3 beta (Homo sapiens) (UniProt P49841)
# Sequence of Glycogen synthase kinase-3 beta (Homo sapiens) (P49841 whole entry, looked up): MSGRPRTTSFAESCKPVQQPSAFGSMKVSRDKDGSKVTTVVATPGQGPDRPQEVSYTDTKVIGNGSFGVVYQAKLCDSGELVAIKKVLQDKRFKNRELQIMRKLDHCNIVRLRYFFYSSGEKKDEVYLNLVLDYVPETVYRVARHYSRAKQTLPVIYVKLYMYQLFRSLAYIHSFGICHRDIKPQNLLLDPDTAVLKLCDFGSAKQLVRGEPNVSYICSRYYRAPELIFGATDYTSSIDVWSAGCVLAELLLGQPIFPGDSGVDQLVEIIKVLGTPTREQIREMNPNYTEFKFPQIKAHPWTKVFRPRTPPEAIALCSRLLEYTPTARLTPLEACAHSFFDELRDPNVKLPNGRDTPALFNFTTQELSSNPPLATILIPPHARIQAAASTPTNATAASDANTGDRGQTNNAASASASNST
# [5] = molecular target: Mitogen-activated protein kinase 1 (Homo sapiens) (UniProt P28482)
# Sequence of Mitogen-activated protein kinase 1 (Homo sapiens) (P28482 whole entry): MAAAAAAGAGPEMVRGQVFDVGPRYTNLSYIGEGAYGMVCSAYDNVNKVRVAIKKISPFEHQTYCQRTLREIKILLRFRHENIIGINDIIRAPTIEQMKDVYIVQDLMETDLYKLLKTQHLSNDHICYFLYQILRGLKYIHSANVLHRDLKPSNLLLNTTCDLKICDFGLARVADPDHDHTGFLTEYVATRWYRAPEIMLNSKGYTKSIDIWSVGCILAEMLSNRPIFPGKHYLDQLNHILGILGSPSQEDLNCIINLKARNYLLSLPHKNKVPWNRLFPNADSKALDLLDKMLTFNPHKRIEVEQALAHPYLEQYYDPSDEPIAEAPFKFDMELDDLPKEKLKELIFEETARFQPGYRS
# [6] = molecular target: T1, Aurora kinase A (Homo sapiens) (UniProt O14965)
# T1 sequence (whole entry): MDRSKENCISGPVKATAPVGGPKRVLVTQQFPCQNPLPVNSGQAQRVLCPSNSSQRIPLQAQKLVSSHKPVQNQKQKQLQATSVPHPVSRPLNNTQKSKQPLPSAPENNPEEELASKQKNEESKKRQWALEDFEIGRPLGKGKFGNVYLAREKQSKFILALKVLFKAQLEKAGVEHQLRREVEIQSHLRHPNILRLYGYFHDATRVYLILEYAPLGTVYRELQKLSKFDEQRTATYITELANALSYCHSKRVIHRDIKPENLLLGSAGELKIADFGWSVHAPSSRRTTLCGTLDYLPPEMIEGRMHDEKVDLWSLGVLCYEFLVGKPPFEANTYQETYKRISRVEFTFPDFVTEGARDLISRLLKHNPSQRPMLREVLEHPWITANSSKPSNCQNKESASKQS
structure (smiles),measurement,setting,value
COc1cc(Cl)c(C(=O)N[C@@H](CN[C@H]2CC[C@@H](N)CC2)Cc2ccc(C#N)cc2)cc1-c1ccc(CN[C@H](C)c2ccc(C)cc2)o1,ΔTm,[1],0.33 °C
same,ΔTm,[2],0.42 °C
same,ΔTm,[3],-0.07 °C
same,ΔTm,[4],-0.81 °C
same,ΔTm,[5],0.33 °C
same,ΔTm,[6],0.07 °C
CC(C)NC(=O)[C@H]1CCC[C@H]1Nc1nc(Nc2ccc(C(=O)N(C)C3CCN(C)CC3)cc2)ncc1Cl,ΔTm,[1],10.3 °C and 6.45 °C
same,ΔTm,[2],1.23 °C and 1.13 °C
same,ΔTm,[3],0.47 °C and 0.12 °C
same,ΔTm,[4],0.76 °C and -0.38 °C
same,ΔTm,[5],0.47 °C and 0.79 °C
same,ΔTm,[6],15.7 °C and 14.3 °C
COc1ccc(CC[C@@H](OC(=O)[C@@H]2CCCCN2C(=O)[C@H](c2cc(OC)c(OC)c(OC)c2)C2CCCCC2)c2cccc(OCCN3CCOCC3)c2)cc1OC,ΔTm,[1],-1.71 °C
same,ΔTm,[2],-1.5 °C
same,ΔTm,[3],-2.54 °C
same,ΔTm,[4],-2.19 °C
same,ΔTm,[5],-0.05 °C
same,ΔTm,[6],-0.45 °C
C[C@@]1(Cc2ccc(C#N)cc2)C(=O)N(c2cc(Cl)cc(Cl)c2)c2ncc(C(=O)NC3(c4nc(C5CCC5)no4)CC3)n21,ΔTm,[1],0.13 °C
same,ΔTm,[2],-0.03 °C
same,ΔTm,[3],3.08 °C
same,ΔTm,[4],10.7 °C
same,ΔTm,[5],3.07 °C
same,ΔTm,[6],11.8 °C
CC[C@H](CC(=O)O)n1c(=O)c2ncccc2n(Cc2cn(C)c3cc(C)cc(C)c23)c1=O,ΔTm,[1],-0.39 °C and 0.26 °C
same,ΔTm,[2],0.68 °C and 0.96 °C
same,ΔTm,[3],0.28 °C and -0.08 °C
same,ΔTm,[4],-0.11 °C and -0.78 °C
same,ΔTm,[5],0.08 °C and 0.23 °C
same,ΔTm,[6],-0.13 °C and 0.01 °C
CC(C=CC1=C(C)CCCC1(C)C)=CC=CC(C)=CC(=O)O,ΔTm,[1],0.39 °C
same,ΔTm,[2],0.25 °C
same,ΔTm,[3],0.93 °C
same,ΔTm,[4],-0.56 °C
same,ΔTm,[5],0.1 °C
same,ΔTm,[6],-3.01 °C
O=C(O)C[C@H]1CCn2c1c(Sc1ccc(Cl)cc1)c1ccc(F)cc12,ΔTm,[1],-1 °C
same,ΔTm,[2],-1.1 °C
same,ΔTm,[3],-0.47 °C
same,ΔTm,[4],0 °C
same,ΔTm,[5],-0.38 °C
same,ΔTm,[6],-0.18 °C
CCCNc1ccc2ncc(-c3ccncc3)n2n1,ΔTm,[1],5.22 °C
same,ΔTm,[2],4.76 °C
same,ΔTm,[3],5.6 °C
same,ΔTm,[4],4.07 °C
same,ΔTm,[5],1.16 °C
same,ΔTm,[6],6.52 °C
CCCCCNC(=O)N1CCC(CN(Cc2ccc(Cl)cc2)Cc2ccc([N+](=O)[O-])s2)C1 (stereo not given),ΔTm,[1],0.03 °C
same,ΔTm,[2],0.81 °C
same,ΔTm,[3],0.7 °C
same,ΔTm,[4],-1.49 °C
same,ΔTm,[5],0.03 °C
same,ΔTm,[6],-0.9 °C
CN1CCN(c2ccc(/C=C(\C#N)c3ccccc3Br)cc2)CC1,ΔTm,[1],-0.04 °C
same,ΔTm,[2],0.19 °C
same,ΔTm,[3],0.85 °C
same,ΔTm,[4],-0.47 °C
same,ΔTm,[5],0.11 °C
same,ΔTm,[6],-1.83 °C
CC(=O)c1ccc2c(c1)/C(=C(/Nc1cccc(C#N)c1)c1ccc3c(c1)OCCO3)C(=O)N2,ΔTm,[1],6.24 °C
same,ΔTm,[2],5.79 °C
same,ΔTm,[3],1.02 °C
same,ΔTm,[4],12 °C
same,ΔTm,[5],0.75 °C
same,ΔTm,[6],4.32 °C
COc1ccc(C(=O)N[C@H](C)c2cccc(C(=O)Nc3nc4c(s3)CN(C)CC4)c2)cc1C,ΔTm,[1],0.22 °C
same,ΔTm,[2],0.42 °C
same,ΔTm,[3],0.41 °C
same,ΔTm,[4],-0.51 °C
same,ΔTm,[5],0.45 °C
same,ΔTm,[6],0.16 °C
Cc1ccc(NC(=O)c2ccc3c(c2)OCCO3)cc1NC(=O)c1ccc2nc(OCCN3CCCC3)ccc2c1,ΔTm,[1],2.56 °C
same,ΔTm,[2],1.06 °C
same,ΔTm,[3],1.91 °C
same,ΔTm,[4],0.36 °C
same,ΔTm,[5],0.33 °C
same,ΔTm,[6],-0.43 °C
O=C(NC[C@@H]1[C@H]2CN(C(=O)OCc3cc(C(F)(F)F)cc(C(F)(F)F)c3)C[C@@H]12)c1ccc2[nH]nnc2c1,ΔTm,[1],-2.53 °C
same,ΔTm,[2],-9.8 °C
same,ΔTm,[3],0.69 °C
same,ΔTm,[4],-10.5 °C
same,ΔTm,[5],-10.3 °C
same,ΔTm,[6],0.61 °C
Nc1ncnc2[nH]c(-c3ccccc3)nc12,ΔTm,[1],3.48 °C
same,ΔTm,[2],0.92 °C
same,ΔTm,[3],0.73 °C
same,ΔTm,[4],1.04 °C
same,ΔTm,[5],0.38 °C
same,ΔTm,[6],0.6 °C
CN1C(=O)Cc2ccc(-c3ccc(C[C@@H](C#N)NC(=O)[C@H]4N[C@@H]5CC[C@H]4C5)c(F)c3)cc21,ΔTm,[1],0.24 °C
same,ΔTm,[2],0.52 °C
same,ΔTm,[3],0.41 °C
same,ΔTm,[4],0.41 °C
same,ΔTm,[5],0.5 °C
same,ΔTm,[6],0.8 °C
Cn1c(C2(NC(=O)c3ccc(NCC4CCCCC4)nc3)CCC2)nc2ccc(/C=C/C(=O)O)cc21,ΔTm,[1],0.22 °C
same,ΔTm,[2],0.23 °C
same,ΔTm,[3],0.38 °C
same,ΔTm,[4],-1.07 °C
same,ΔTm,[5],0.02 °C
same,ΔTm,[6],0.04 °C
COc1cccc(CNc2ccc(S(=O)(=O)Nc3nc4ccccc4s3)cc2)c1O,ΔTm,[1],0.16 °C
same,ΔTm,[2],0.93 °C
same,ΔTm,[3],0.86 °C
same,ΔTm,[4],0.88 °C
same,ΔTm,[5],-0.57 °C
same,ΔTm,[6],1.13 °C
CC(C)(C[C@H]1CN(S(=O)(=O)c2cccc(C(F)(F)F)c2)c2cc(-c3cc(F)cc(OC(F)F)c3)ccc2O1)C(=O)O,ΔTm,[1],-1.5 °C
same,ΔTm,[2],-2.02 °C
same,ΔTm,[3],-2.71 °C
same,ΔTm,[4],-2.26 °C
same,ΔTm,[5],-6.9 °C
same,ΔTm,[6],-3.89 °C
CCCCC/C=C/C=C1/C(=O)C=C[C@@H]1C/C=C\CCCC(=O)O,ΔTm,[1],-2.05 °C
same,ΔTm,[2],-0.61 °C
same,ΔTm,[3],-0.75 °C
same,ΔTm,[4],-0.25 °C
same,ΔTm,[5],-0.53 °C
same,ΔTm,[6],-1.52 °C
